# Compound activity from PubChem BioAssay.
# This is a sample that favours compounds with a hit; in the whole collection about 11% have one here.
# G9a block = inhibitors of human histone lysine methyltransferase G9a; Q96KQ7; G9a H3K9 monomethylation, AlphaScreen, 2 h; Potency, µM (titrated, usually from 102 µM), inactives show at the top dose activity, negative = inhibition, hits mostly inhibitors; 350,000 tested, 8.8% active; AID 504332; also: % is scaled to controls: 0 for no effect and ±100 for the full control effect; nearly all actives have a fitted effect of over 75% in size
#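 AlphaScreen detection with an anti-monomethyl H3K9 antibody quantified product after a 2 h room-temperature reaction containing 500 nM biotinylated H3K9 peptide, 20 µM SAM and 20 nM enzyme, which had been preincubated 15 min with compound.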
# BAZ2B block = inhibitors of human BAZ2B bromodomain | Q9UIF8 | AlphaScreen BAZ2B-H3K14Ac peptide displacement | Potency, µM (series often up to 114 µM), without a hit: at the highest dose activity change, negative = inhibition, actives largely listed as inhibitors | 360,000 tested, 4.4% active | AID 504333; also: % is scaled to controls: 0 for no effect and ±100 for the full control effect; nearly all actives have a fitted effect of over 60% in size
#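 BAZ2B (50 nM) with biotin-H3(5-23)K14Ac peptide (50 nM) in PBS pH 7.4, 0.01% Tween-20, preformed 30 min, then compound 30 min at room temperature; top concentration 110uM. AlphaScreen streptavidin donor/nickel chelate acceptor beads (10 ug/mL final), 20 min dark, signal read.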
# HP1b chromo inh = inhibitors of HP1-beta chromodomain binding to methylated histone tails; P83916; AlphaScreen HP1-beta / biotin-H3K9me3 peptide binding; Potency, µM (highest dose often 114 µM), for the others: at the highest dose activity change, negative = inhibition, actives largely listed as inhibitors; 390,000 tested, 0.56% active; also: nearly all actives have a fitted effect of over 70% in size
#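 HP1-beta protein (50 nM final) preincubated 30 min at room temperature with biotinylated H3(1-18)K9me3 peptide (50 nM) in PBS pH 7.4, 0.01% Tween-20, then compound added for 30 min. AlphaScreen streptavidin donor/nickel chelate acceptor beads (10 ug/mL final), 30 min dark, luminescence read.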
# L3MBTL1 block = L3MBTL1 (human) inhibition | AlphaScreen L3MBTL1–H3K9me1 peptide binding | AID 485360 | 230,000 tested, 0.66% active | Potency, µM (series often up to 57.1 µM), for the others: at the top dose activity, negative = inhibition, most hits filed as inhibitors; also: % is scaled to controls: 0 for no effect and ±100 for the full control effect; nearly all actives have a fitted effect of over 60% in size
# Target sequence (Q9Y468 whole entry, looked up): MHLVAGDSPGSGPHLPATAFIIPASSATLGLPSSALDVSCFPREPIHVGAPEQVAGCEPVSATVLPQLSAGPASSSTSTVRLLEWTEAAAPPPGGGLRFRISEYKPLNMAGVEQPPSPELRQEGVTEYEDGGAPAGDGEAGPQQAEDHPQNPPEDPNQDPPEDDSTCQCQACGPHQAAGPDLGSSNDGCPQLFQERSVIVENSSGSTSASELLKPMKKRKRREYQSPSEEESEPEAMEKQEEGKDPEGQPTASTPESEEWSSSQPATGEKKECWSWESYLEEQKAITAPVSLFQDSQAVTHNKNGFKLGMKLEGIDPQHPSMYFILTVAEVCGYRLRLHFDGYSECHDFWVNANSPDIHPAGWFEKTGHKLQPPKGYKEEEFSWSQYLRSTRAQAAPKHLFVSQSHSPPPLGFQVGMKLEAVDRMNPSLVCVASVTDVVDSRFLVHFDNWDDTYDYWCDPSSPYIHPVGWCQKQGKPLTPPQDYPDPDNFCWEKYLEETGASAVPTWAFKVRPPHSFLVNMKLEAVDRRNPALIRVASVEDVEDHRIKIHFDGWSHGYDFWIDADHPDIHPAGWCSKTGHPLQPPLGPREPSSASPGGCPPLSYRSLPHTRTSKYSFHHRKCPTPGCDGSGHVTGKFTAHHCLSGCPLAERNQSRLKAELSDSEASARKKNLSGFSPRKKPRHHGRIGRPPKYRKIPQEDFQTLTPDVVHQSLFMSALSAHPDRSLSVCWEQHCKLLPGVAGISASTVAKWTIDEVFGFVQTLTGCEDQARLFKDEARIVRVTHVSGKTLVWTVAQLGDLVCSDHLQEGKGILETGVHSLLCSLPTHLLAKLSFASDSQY
#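 First, the protein-peptide complex forms for 30 min at room temperature (L3MBTL1 50 nM, biotinylated H3K9me1 peptide 75 nM). Next, compounds are pin-transferred and incubated 30 min. Finally, AlphaScreen beads are added and read after 30 min.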
# JMJD2A Tudor inh = JMJD2A Tudor domain (human) inhibition; 390,000 tested, 4.4% active; AlphaScreen JMJD2A-Tudor / H3K4me3 peptide binding; Potency, µM (titrated, usually from 114 µM), without a hit: at the top dose activity change, negative = inhibition, hits mostly inhibitors; O75164; also: % is scaled to controls: 0 for no effect and ±100 for the full control effect; nearly all actives have a fitted effect of over 50% in size
# * = called active by the depositor; ? = inconclusive; . = not tested or not shown; [ ] = dose if it differs, or a comment. Calls follow the shape of the dose curve; as a rule, active = well fitted inhibition curve with a large enough effect; inconclusive = small, poorly fitted or top-dose-only effect; inactive = no such curve, though single readings can be large or run the other way. Potency is read from the fitted curve at half-maximal effect.
SMILES,G9a block,BAZ2B block,HP1b chromo inh,L3MBTL1 block,JMJD2A Tudor inh
COc1cccc(NC(=O)c2nn(-c3ccc(C)cc3)c(=O)n(C)c2=O)c1,-1%[59 µM],20%,31%[57 µM],.,-17%
COc1ccc2c(CNCCc3ccccc3)c(C(=O)O)n(Cc3cccc(F)c3)c2c1,?,-34%,-15%,.,?
O=C(OC1CCOC1=O)c1ccc2ncsc2c1 (stereo not drawn),28µM*,3%,35%,-13%,-3%
CC(=O)c1ccc(NC(=O)CCc2c(C)nn(-c3ccc4nncn4n3)c2C)cc1,63%[59 µM],14%,11%[57 µM],.,-24%
Cc1ccc(OCC(=O)Nc2ccc3oc(=O)ccc3c2)cc1,-2%,10%,30%,.,-14%
CC1CCN(S(=O)(=O)c2ccc3nc(N4CCN(c5ccc(F)cc5)CC4)ccc3c2)CC1,-3%[59 µM],-1%,44%,.,9%
CC1CCc2sc(-c3n[nH]c(=S)o3)cc2C1 (stereo not drawn),13µM*,?,29%,-16%,-19%
COc1ccc(CCC(=O)Nc2nc(-c3ccncc3)cs2)cc1,8.9µM*,-7%,.,26%,.
Cc1cccc(OCCn2c(=S)[nH]c3ccccc32)c1,1.6µM*,?,-61%,?,?
NC1(C(=O)O)C[C@@H](C(=O)O)[C@H](C(=O)O)C1,22%[59 µM],.,.,.,.
Cc1ccc(N(C)C(=O)c2sc3nc4n(c(=O)c3c2C)CCCC4)cc1C,-3%[59 µM],27%,119%,.,21%
Cn1c(SCC(=O)c2ccc3c(c2)OCCO3)nnc1C1CC1,22µM*,-1%,43%,6%,-11%[57.1 µM]
O=C(c1cccc(F)c1)N1CCC(c2c[nH]c3ccccc23)(c2c[nH]c3ccccc23)CC1,1%[59 µM],0%,13%,.,-22%
Cc1ccc(-n2c(N)c(C(=O)Nc3ccccc3F)sc2=S)cc1C,22µM*,?,?,.,?
OCCN(Cc1ccccc1)Cc1cccc(C(F)(F)F)c1,18µM*,?,?,.,7.9µM*
CCOC(=O)N1CCN(C(=O)c2ccc3[nH]c(C)c(C)c3c2)CC1,.,.,19%,2%,-16%
Cc1sc(-c2ccccn2)nc1OC(=O)c1ccc(Cl)cc1,?,1%,-3%,10%,25µM*
COc1ccc(CCNC(=O)Cc2c(C)c3cc4c(C)coc4cc3oc2=O)cc1OC,3%[59 µM],2%,34%,.,?
O=C(CN1C(=O)COc2ccc(S(=O)(=O)NC3CCCC3)cc21)Nc1ccc(Cl)cc1,1%[59 µM],-3%,19%,.,-11%
CCN(CC)C(=O)c1csc(Nc2ccc(C)cc2)n1,13µM*,?,-2%,-5%,-33%
COc1ccc(-c2cn3cccnc3n2)cc1NC(=O)c1cc(C)cc(C)c1,6%[59 µM],-11%,7%[57 µM],.,-19%
CC(NCc1ccccc1O)c1ccccc1 (stereo not drawn),20%,0%,40%,10%,13%
CC(CNC(=O)CCc1cn(Cc2ccccc2Cl)c2ccccc12)c1ccccc1 (stereo not drawn),?,?,1%,.,-27%
COc1cc(OC)c(-c2c3cc(O)c(=O)cc-3oc3cc(O)c(O)cc23)cc1OC,10µM*,1.1µM*,-90%,0.79µM*,1.1µM*
O=C(Nc1nnc(C2CC2)s1)c1cc2ccccc2o1,14µM*,4%,49%,5%,-3%
SMILES,G9a block,BAZ2B block,HP1b chromo inh,L3MBTL1 block,JMJD2A Tudor inh
N=C1Sc2ccccc2C2=NCCCN12,0.11µM*,.,.,.,.
COc1ccc(-n2c(CN3CCOCC3)nc3ccc([N+](=O)[O-])cc3c2=O)c(OC)c1,45µM*,-28%,26%,.,-24%
CSc1cccc(NC(=O)CN2C(=O)COc3ccc(S(=O)(=O)N4CCC(C)CC4)cc32)c1,-6%[59 µM],-20%,58%,.,-18%
Cc1cccc(C)c1OCc1n[nH]c(=S)n1-c1ccccc1,2.5µM*,-21%,40%,-4%,?
O=C(CN1CCN(c2ccc(O)cc2)CC1)Nc1cc(S(=O)(=O)N2CCCC2)ccc1Cl,8.9µM*,?,?,.,?
CN(C)c1ccc2c(c1)Sc1cc(N(C)C)ccc1N2C(=O)c1ccccc1,10µM*,8.9µM*,13µM*,?,14µM*
CC(=O)Nc1ccc(S(=O)(=O)Oc2cccc(/C=N/N=C3/NC(=O)C(CC(=O)O)S3)c2)cc1 (stereo not drawn),?,56µM*,29%,-20%,-23%
CCC(=O)N1c2ccc(S(=O)(=O)CCC(=O)NCc3ccc4c(c3)OCO4)cc2CC1C (stereo not drawn),12%[0.501 µM],-6%,-5%,-2%,50µM*
CCN1CCN(CCOc2cccc(Cl)c2Cl)CC1,.,18µM*,?,45%,4µM*
O=C(c1cnccn1)N1CCC2(CC1)CCN(c1cccc(-c3ccccc3)c1)CC2,-6%[12.7 µM],.,.,.,.
COc1cccc(-c2ccc3ncnc(N(C)C)c3c2)c1,4%[0.501 µM],.,.,.,.
Cc1ccccc1NC(=O)CN(C)S(=O)(=O)c1cccc2nsnc12,8%[59 µM],6%,-8%,.,-12%
Cc1cc(C)c2c(=O)c3c(oc2c1)C(=O)N(CCCOC(C)C)C3c1ccccc1F (stereo not drawn),0%[59 µM],0%,28%,.,-20%
O=[N+]([O-])c1cc(CN2CCCC2)c2cccnc2c1O,?,5µM*,?,4µM*,13µM*
COc1ccc(/C(=N/O)C(C)(C)NO)cc1,13µM*,50µM*,?,.,40µM*
CC1CCc2c(C(=O)NCC3CCCO3)csc2C1 (stereo not drawn),89µM*,4%,32%,65%,-12%
Cc1ccc(Cn2c(=O)c3ccccc3n3c(-c4ccccc4)nnc23)cc1,-47%[59 µM],0%,35%,.,4%
CCCCC/C=C\C/C=C\CCCCCCCC(=O)NCC(=O)O,9%[59 µM],.,.,.,.
CC(=O)c1c(C)n(-c2cccc(Cl)c2)c2ccc(O)cc12,35µM*,0%,8%,.,-20%
O=S(=O)(NCCSCc1ccc(Cl)cc1Cl)c1ccc2c(c1)OCCO2,24%,1%,2%,8%,79µM*
O=C(CSc1nc2cc(S(=O)(=O)N3CCOCC3)ccc2o1)NC1CCCc2ccccc21 (stereo not drawn),?,-5%,-36%,2%[11.4 µM],50µM*
O=[N+]([O-])c1cccc(CN2C(COCc3ccccc3)CCC=CS2(=O)=O)c1 (stereo not drawn),.,.,19%,.,-20%
CC(C)COCc1ccc(O)c2ncccc12,-11%[59 µM],25µM*,16%,20µM*,45µM*
C=CCNc1nc(-c2ccc(OC)cc2OC)cs1,?,56µM*,-15%,-10%,?
CC(=O)c1c(Cl)nc2ccc(Br)cc2c1-c1ccccc1,12%[0.501 µM],1%,40%,5%[2.29 µM],26%
NN=C1c2cc(S(=O)(=O)NCCO)ccc2-c2ccc(S(=O)(=O)NCCO)cc21,.,.,36%,.,-11%
COc1ccc(N2CCN(C(=O)Cc3ccc(Cl)cc3)CC2)cc1,50µM*,?,-8%,-10%,-34%
CCOC(=O)C1=C(SCC)c2cc3c(n2C1=O)CCCC3,7.9µM*,10µM*,?,25µM*,35µM*
